Compound activity (PubChem)
A selection: hits, their analogues and other compounds. The true share with any hit is near 6.3%.
MPTP block: permeability transition pore inhibition | isolated mouse mitochondria, Ca2+ swelling absorbance, 30 min | inhibition, % at 10 µM | 360,000 compounds, 1.4% hits | AID 602449;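 active means inhibition of 50% or more, scaled per plate between neutral and stimulator controls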;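 further: 0% = DMSO wells given calcium and 100% = 1 mM EGTA wells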
Mdm2 MdmX PPI: inhibitors of human Mdm2/MdmX interaction; SaOS-2 split-luciferase Mdm2/MdmX complementation, luminescence; inhibition, % at 8 µM; AID 485346; 330,000 compounds, 3% hits;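 active means inhibition of at least 50% at 8 µM in the primary screen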
Target sequence (O15151 whole entry, looked up): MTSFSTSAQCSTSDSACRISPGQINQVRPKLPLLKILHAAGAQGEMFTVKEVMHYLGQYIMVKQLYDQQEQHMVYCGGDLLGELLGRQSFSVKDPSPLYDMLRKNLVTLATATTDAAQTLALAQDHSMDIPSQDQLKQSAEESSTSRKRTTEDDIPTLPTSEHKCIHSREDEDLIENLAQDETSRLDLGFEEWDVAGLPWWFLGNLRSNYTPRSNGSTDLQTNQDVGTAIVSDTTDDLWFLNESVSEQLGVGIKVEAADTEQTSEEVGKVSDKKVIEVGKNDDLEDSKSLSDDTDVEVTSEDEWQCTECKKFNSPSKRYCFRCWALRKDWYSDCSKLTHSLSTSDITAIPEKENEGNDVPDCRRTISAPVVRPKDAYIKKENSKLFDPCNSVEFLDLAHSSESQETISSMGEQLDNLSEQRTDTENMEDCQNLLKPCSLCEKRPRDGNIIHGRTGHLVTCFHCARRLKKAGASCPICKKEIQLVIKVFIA
Target sequence (Q00987 whole entry, looked up): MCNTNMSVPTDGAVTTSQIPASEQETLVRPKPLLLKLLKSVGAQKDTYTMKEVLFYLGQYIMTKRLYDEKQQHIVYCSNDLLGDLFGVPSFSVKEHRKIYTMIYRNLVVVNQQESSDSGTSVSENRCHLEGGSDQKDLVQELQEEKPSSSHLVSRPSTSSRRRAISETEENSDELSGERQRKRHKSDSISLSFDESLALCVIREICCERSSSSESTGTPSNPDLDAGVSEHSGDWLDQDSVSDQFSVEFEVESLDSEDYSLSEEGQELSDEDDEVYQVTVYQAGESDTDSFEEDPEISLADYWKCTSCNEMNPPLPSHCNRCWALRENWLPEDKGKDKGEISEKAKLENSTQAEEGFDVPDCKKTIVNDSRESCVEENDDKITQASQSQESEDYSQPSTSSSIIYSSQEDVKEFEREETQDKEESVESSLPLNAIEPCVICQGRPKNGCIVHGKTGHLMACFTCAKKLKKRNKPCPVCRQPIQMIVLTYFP
tim10-1 inh: inhibits growth of tim10-1 mutant yeast | S. cerevisiae tim10-1 ts strain growth, BacTiter-Glo, 24 h | inhibition, % at 20 µM | 330,000 compounds, 2.2% hits;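 active means inhibition of at least 40%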;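 further: mutant grown at 25 °C; 0% = DMSO wells with yeast and 100% = wells holding no yeast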
TIM10 inh: growth inhibitors of TIM10 yeast strain | S. cerevisiae TIM10 strain growth, BacTiter-Glo luminescence, 24 h | inhibition, % at 10 µM | 330,000 compounds, 1.4% hits;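 active means inhibition of 40% or more at the single tested concentration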;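 further: wild-type TIM10 isogenic control strain grown at permissive 25 °C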
tim23-1 inh: tim23-1 yeast growth inhibition. 330,000 compounds, 1.3% hits. inhibition, % at 20 µM. AID 463212. S. cerevisiae tim23-1 growth, BacTiter-Glo luminescence, 24 h;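 active means growth inhibition of the mutant yeast at or above 50%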;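 further: temperature-sensitive mutant grown at 25 °C; plate controls were DMSO-treated mutant yeast for no effect and medium wells lacking yeast for full effect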
tim10-1 confirm: confirmation of tim10-1 mutant yeast growth inhibitors | 7,400 compounds, 56% hits | AID 463213 | shares compounds with tim10-1 inh | S. cerevisiae tim10-1 ts strain growth, BacTiter-Glo, 24 h | inhibition, % at 20 µM;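 active means inhibition of yeast growth at or above a set limit in either of two repeat tests at 20 µM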;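 further: tim10-1 mutant grown at permissive 25 °C to find synthetic lethal compounds; 0% = DMSO yeast wells and 100% = medium wells without yeast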
An asterisk follows results filed as active; . = not tested or not shown.

SMILES	MPTP block	Mdm2 MdmX PPI	tim10-1 inh	TIM10 inh	tim23-1 inh	tim10-1 confirm
CSc1ncnc2c1ncn2CCCNCCc1ccccn1	-1.9	.	.	.	.	.
CCc1nc2c(OCC3COc4ccccc4O3)cccn2c1N(C)C(=O)c1cccc(OC)c1 (stereo unspecified)	-0.6	.	.	.	.	.
Oc1ccc(/C=N/Nc2nccnc2Cl)cc1	4.5	-6.1	46.7*	30.4	34.7	40.5*
Brc1ccc(CSc2nnc(-c3ccccn3)n2Cc2ccco2)cc1	-0.5	44.0	40.2*	27.7	37.2	33.3*
CC(C)C(=O)N(c1cc2sc(=O)oc2c2ccccc12)S(=O)(=O)c1cccs1	0.7	6.4	46.7*	20.9	22.7	15.6
O=C(CC[C@H]1O[C@@H](n2cnc3c(NC(=O)c4ccccc4)ncnc32)[C@H](O)[C@@H]1O)NCc1cccc2ccccc12	-0.3	.	.	.	.	.
Cc1cc2ncn(C(=O)c3c(-c4ccccc4)noc3C)c2cc1C	0.8	32.2	40.8*	33.8	40.6	24.0
O=C(Nc1ccc(C(=O)N2CCN(c3ccc(F)cc3)CC2)cc1)C1=CSCCO1	-1.1	19.2	46.8*	28.6	42.2	35.5*
O=C(Nc1ccc(N2CCCCC2)cc1)c1cncc(Br)c1	0.1	-52.0	18.6	4.4	12.1	.
C(=C\c1ccccc1)/CSc1nnc(-c2ccccc2)n1Cc1ccco1	0.2	36.1	43.7*	4.0	37.9	25.5
COc1cc(OC)cc(C(=O)NC(=S)NNC(=O)Cc2cccs2)c1	0.3	35.6	40.3*	14.9	-38.8	10.9
O=C(c1cnn2c(C(F)F)cc(-c3ccccc3)nc12)N1CCc2ccccc21	5.3	26.3	14.4	-6.6	-9.0	.
Cc1ccc(NC(=O)c2nc[nH]c2C(=O)N(C)CCO)cc1	-0.5	.	.	.	.	.
CC(C)(C)C(=O)Nc1ccccc1C(=O)Nc1cc(Cl)ccc1Cl	3.5	16.3	43.3*	38.8	41.0	36.1*
Nc1nc(-c2ccccc2)c(-c2ccc([N+](=O)[O-])cc2)s1	-0.3	43.1	46.4*	26.1	38.2	16.2
Cc1ccc(S(=O)(=O)NCCC(c2ccccc2)c2ccco2)cc1 (stereo unspecified)	5.0	-20.7	-18.6	-8.0	37.4	.
COc1ccc(NS(=O)(=O)c2cc(C)ccc2C)cc1	0.4	11.8	27.5	-11.7	-6.1	.
COc1ccccc1N1CCN(C(=O)c2ccc(C(C)(C)C)cc2)CC1	-1.9	23.0	49.6*	34.3	43.2	26.3
CCOC1(OCC)OC(c2ccccc2)=C(C#N)C(C=Cc2ccccc2)C1(OCC)OCC (stereo unspecified)	4.3	.	.	.	.	.
Cc1ccc(-c2csc3nc[nH]c(=O)c23)cc1C	0.6	22.8	41.3*	21.7	38.9	27.0
O=C(NCCS(=O)(=O)N1CCN(c2ccc(F)cc2)CC1)C12CC3CC(CC(C3)C1)C2	1.5	14.5	41.5*	32.6	45.2	22.1
O=C(NCc1ccccc1)c1ccc(-c2ccccc2F)o1	2.7	-128.4	41.7*	23.8	47.0	36.1*
O=C(/C=C/c1c(Cl)nc2ccccn12)N1CCN(c2ccccc2F)CC1	2.6	-12.7	45.5*	32.0	41.0	36.2*
C=COC(=O)CSc1snc(SCC(=O)OC)c1C#N	-3.2	-14.3	43.1*	13.8	31.3	6.6
Cc1ccccc1NS(=O)(=O)c1cc(C(=O)NCCC2=CCCCC2)ccc1C	7.7	6.6	40.4*	24.3	49.6	25.4
SMILES	MPTP block	Mdm2 MdmX PPI	tim10-1 inh	TIM10 inh	tim23-1 inh	tim10-1 confirm
c1ccc(CCNc2cc(-c3ccc4ccccc4c3)nc3ccnn23)nc1	-0.2	.	.	.	.	.
COc1cccc(-c2ccc3ncnc(NCc4cccc(C)c4)c3c2)c1	3.4	35.3	12.4	-10.9	29.1	.
C[C@H]1CN([C@@H](C)CO)S(=O)(=O)c2ccc(Br)cc2O[C@@H]1CN(C)C(=O)CCN1CCCCC1	0.5	.	.	.	.	.
Cc1cccc(NC(=S)Nc2cccc3ccccc23)c1	-0.1	12.3	45.2*	31.8	33.9	28.9
Cc1cccc(-c2nc3c(c(SCC(=O)N4CCOCC4)n2)Cc2c(CO)cnc(C)c2O3)c1	-1.7	28.0	2.8	-5.1	-11.8	.
COc1ccc(OCc2nc3c4c(ncn3n2)-c2ccccc2CC42CCCC2)cc1	35.1	2.8	12.5	-5.0	-6.9	.
Cc1ccc(S(=O)(=O)N2C[C@H]3C(=O)C[C@@H](c4ccccc4)N(S(=O)(=O)c4ccc(C)cc4)[C@H]3C[C@H]2c2cccc(C)c2)cc1	0.7	.	.	.	.	.
Cc1cc(NC(=O)c2cc([N+](=O)[O-])ccc2Cl)no1	1.4	38.7	-28.2	-16.6	-9.2	.
CC(/C=C1\SC(=S)N(NC(=O)c2cccc(O)c2)C1=O)=C\c1ccccc1	12.5	-7.6	51.2*	11.0	42.2	30.6*
CN1OC[C@@H]2CN(C(=O)CCc3ccccc3)[C@H](c3ccc(N4CCCCC4)cc3)C[C@@H]21	0.0	.	.	.	.	.
N#Cc1ccc(N2Cc3ccccc3C2=NC(=O)c2cccs2)cc1	2.9	-22.6	51.3*	21.4	40.0	38.8*
COc1ccc(/C=C/C(=O)C2CC2)cc1Cn1nc(C)c([N+](=O)[O-])c1C	3.4	22.8	47.5*	24.0	24.5	37.3*
Cc1cc(C)c(OCC(=O)Nc2ccc(S(=O)(=O)N3CCCC3)cc2)c(C)c1	-0.5	19.5	40.7*	26.8	42.6	38.5*
CCC(=O)Nc1ccc(C2C(=O)c3ccccc3C2=O)cc1	0.4	-29.4	42.2*	18.0	30.2	21.9
Cc1c(C(=O)NCCCN2CCOCC2)sc2ncnc(N3CCN(c4ccccc4)CC3)c12	-0.4	.	.	.	.	.
CCC/C(=N\NC(=O)Cc1csc(N2CCOCC2)n1)c1ccccc1	0.2	-21.6	17.0	-10.9	19.3	.
CCN(c1nc(C)cc(OC)n1)S(=O)(=O)c1ccccc1	1.8	22.6	40.4*	3.2	33.1	19.5
c1ccc(CNc2ncnc3sc4c(c23)CCCC4)nc1	-2.8	25.8	44.9*	-7.3	42.3	36.0*
O=C(Nc1cccnc1)OC1CCCCC1	-4.0	20.2	43.0*	10.1	26.2	26.3
Cc1ccc(C(=O)OCC(=O)N2CCC(C)CC2)cc1S(=O)(=O)N1CCOCC1	-0.9	.	.	.	.	.
CC1(C(=O)NCCC#N)CCN1C(=O)C1(c2ccccc2)CCCC1 (stereo unspecified)	0.4	.	.	.	.	.
CC(C)CC1C(=O)N(Cc2cn(CC3CCCCC3)nn2)CCS(=O)(=O)N1Cc1ccc(-c2ccncc2)cc1 (stereo unspecified)	-0.2	.	.	.	.	.
COc1cccc(NC(=S)Nc2cccc3ccccc23)c1	1.7	-93.4	55.3*	38.2	32.7	23.5
CCOc1ccc2nc(NCCCNS(=O)(=O)c3ccc(F)cc3)c(C#N)cc2c1	0.2	17.4	41.9*	5.8	25.9	28.0
